Source: PubChem BioAssay (National Center for Advancing Translational Sciences (NCATS))
Hits are enriched below; roughly 19% of the tested compounds scored in any of these assays.
DT40 TDP1 CPT: DT40-hTDP1 cell growth loss with CPT; chicken DT40 Tdp1-/-;hTDP1 cells + 20 nM CPT, ATP luminescence, 48 h; Potency, µM (highest dose often 46.2 µM), most hits filed as inhibitors; 12% of 420,000 active; AID 686979; further: nearly all actives have a fitted effect of over 55% in size
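Chicken DT40 Tdp1-/- cells stably complemented with human TDP1 were seeded at 400 cells/well in medium containing 20 nM camptothecin, exposed to pin-transferred compounds, and grown at 37 °C for at least 48 hr. Viability was read as ATP luminescence.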
HT1080 IDH1KD tx: kills HT-1080 cells with IDH1 knockdown; Potency, µM (highest dose often 46.1 µM), hits mostly cytotoxic; HT-1080 IDH1 knockdown viability, ATP luminescence, 48 h; 2% of 360,000 active
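HT-1080-IDH1KD cells (IDH1 knocked down), 750/well in RPMI with 5% FBS, treated with compound 48 h at 37 degrees C. Viability by CellTiter-Glo luminescence, normalised to DMSO and no-cell wells; concentration-response curves classed.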
IL1B secr inh: inflammasome signaling inhibition, IL-1 beta readout | 4.7% of 360,000 active | THP-1 LPS/ATP IL-1B secretion, AlphaLISA, 16 h; active compounds read low | AID 743279 | activity change, % at 57.5 µM; in the data active means activity change below about -50%; inconclusive means mostly about -30% to -49%
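Secreted IL-1B measured by AlphaLISA bead assay after 16 h compound exposure of THP-1 cells; compounds (final up to 57.5 uM) added 1 h before LPS (250 ng/mL) and ATP (1.25 mM) stimulation; lower signal means less secretion.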
HT1080-NT tox: kills 2HG-producing HT-1080-NT fibrosarcoma cells | HT-1080-NT fibrosarcoma viability, CellTiter-Glo ATP luminescence, 48 h | Potency, µM (highest dose often 46.1 µM), hits mostly cytotoxic | 1.6% of 360,000 active;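 further: NT is the 2HG producing partner of a matched IDH1 knockdown line; nearly all actives have a fitted effect of over 55% in size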
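A 48-hour cytotoxicity screen used HT-1080-NT cells plated 2 hours before compound delivery. ATP-based CellTiter-Glo luminescence measured viability, normalized to DMSO and no-cell controls.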
TDP1 cell noCPT: qHTS for Inhibitors of human tyrosyl-DNA phosphodiesterase 1 (TDP1): qHTS in cells in absence of CPT; DT40 Tdp1-/- hTDP1 cells, no CPT, ATP luminescence, 48 h; Potency, µM (series often up to 46.2 µM), hits mostly inhibitors; 15% of 420,000 active; further: nearly all actives have a fitted effect of over 55% in size
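DT40 Tdp1-/-;hTDP1 cells, no CPT (DMSO vehicle only), 400 cells/well; compounds pin-transferred; ≥48 hr, 37 °C; CellTiter-Glo 30 min RT dark, luminescence read.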
Hits are given with their value; - = inactive; ? = inconclusive; . = not tested or not shown; ! = not active in a repeat; [ ] = another dose, or the depositor's remark. Unless noted, the call rests on the fitted dose curve; in most records, active means well fitted curve in the direction sought with a large enough effect; inconclusive means small, poorly fitted or top-dose-only effect, or another doubt; inactive means no such curve, though single readings can be large; an effect the other way counts as inactive or inconclusive.

SMILES	DT40 TDP1 CPT	HT1080 IDH1KD tx	IL1B secr inh	HT1080-NT tox	TDP1 cell noCPT
FC(F)(F)c1cccc(N2CCCCC2)c1	-	-	-	-	-
COc1ccccc1CNC(=O)c1c[nH]c2ccc(S(=O)(=O)Nc3cc(C)cc(C)c3)cc2c1=O	?	.	.	.	21µM
COc1ccc(NC(=O)c2cc(-c3sc(NC(=O)c4ccccc4)nc3C)n(-c3ccc(Br)cc3)n2)cc1	-	-	-	-	-
COc1ccccc1NC(=O)c1cc([N+](=O)[O-])ccc1N1CCOCC1	-	-	-	-	-
Cc1ccc(N2C(N)=C(C#N)C(c3ccsc3)C3=C2CC(C)(C)CC3=O)cc1 (stereo not given)	?	-	-55	-	?
Cc1ccc(NC(=O)CN2C(=O)NC3(CCCCCCC3)C2=O)cc1C	9.2µM	-	-	-	?
Cc1[nH]c2c(Br)cccc2c1[C@H]1[C@@H](CC#N)C1(C)C	16µM	?	-	?	?
CC(C)(C)n1nnnc1C(c1cc2cc3c(cc2[nH]c1=O)OCCO3)N1CCSCC1 (stereo not given)	-	-	-51	-	-
CN(Cc1ccccc1)C1(CNC(=O)CCC(F)(F)F)Cc2ccccc2C1	?	-	-	-	?
O=C(NNC(=O)c1ccc(F)cc1)c1ccncc1	-	-	-	-	-
CCOC(=O)C1=C(O)C(=O)N(C2CCCCC2)C1	-	-	-	-	-
O=C(O)CSc1ncnc2nc[nH]c12	-	-	-	-	-
O=C(NCC1CCCO1)C(c1ccncc1)N(Cc1ccc(F)cc1)C(=O)CN1C(=O)c2ccccc2S1(=O)=O (stereo not given)	-	-	-	-	?
Cc1sc2ncnc(N3CCN(S(=O)(=O)c4ccc(C(C)(C)C)cc4)CC3)c2c1C	9.2µM	-	-	-	3.3µM
C/C(=N\NC(=S)Nc1ccc(F)cc1)c1ccc2c(c1)OCCO2	0.92µM	?	-58	?	0.92µM
O=C(CCN1C(=O)c2cccc([N+](=O)[O-])c2C1=O)NC1CCCCCC1	-	-	-	-	-
C=CCc1ccc(OCCOc2cccc3cccnc23)c(OC)c1	?	-	-	-	?
O=C(N/N=C/c1cccnc1)c1ccc(CN2c3cccc4cccc(c34)S2(=O)=O)cc1	-	?	-	-	-
c1ccc(C(NCCNC(c2ccccc2)c2ccccc2)c2ccccc2)cc1	?	-	-	-	20.6µM
CCc1ccc(NC(=O)c2nc(SCc3ccccc3F)ncc2Cl)cc1	-	.	.	.	-
CC(C)C(=O)N1CCN(c2ccccc2NC(=O)c2ccc([N+](=O)[O-])o2)CC1	16µM	?	-	-	?
Cc1ncc(C[n+]2csc(CCOC(=O)C34CC5CC(CC(C5)C3)C4)c2C)c(N)n1	?	-	-	-	?
Cc1[nH]c2ccccc2c1SCC(=O)N1CCN(c2ccccc2)CC1	?	-	-	-	26µM
O=S(=O)(NCCN1CCOCC1)c1cc(Cl)ccc1Cl	-	-	-	-	-
CC1(CCc2ccccc2)NC(=O)N(CC(=O)Nc2ccc3c(c2)OCCO3)C1=O (stereo not given)	-	-	-	-	-
SMILES	DT40 TDP1 CPT	HT1080 IDH1KD tx	IL1B secr inh	HT1080-NT tox	TDP1 cell noCPT
CC(C)C(C)NC(=O)CN1C(=O)NC2(CCCc3ccccc32)C1=O (stereo not given)	-	?	-	-	-
O=C(NCCO)C(=O)Nc1cc2c3c(c1)CCC(=O)N3CCC2	-	-	-	-	-
CCN(C(=O)CSc1cc(C)c2cccc(C)c2n1)C1CCS(=O)(=O)C1 (stereo not given)	-	-	-	-	?
O=C(NC(C(=O)N/N=C/c1cc([N+](=O)[O-])ccc1O)c1n[nH]c(=O)c2ccccc12)c1ccccc1 (stereo not given)	-	?	-	-	?
CS(=O)(=O)CCCCN=C=S	?	.	.	.	18µM
COC(=O)C1(Cc2ccc3c(c2)CCC3)Cc2ccc3c(c2C1=O)CCC3 (stereo not given)	21µM	-	-	-	?
CCc1nnc(NC(=O)COC(=O)c2cc(OC)cc(OC)c2)s1	-	-	-	-	-
Cc1cccc(CCNC(=O)c2cccc3c2C(=O)N(C2CCCCC2)C3)c1	?	-	-65.6	?	-
